From PubChem BioAssay AID720716 (Broad Institute, 2013)
Activity calls are given as the source filed them.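 How the source made its calls: active means compounds whose fitted half-maximal concentration is at most twice the top tested dose; inconclusive means flat curve with 30 to 70% signal loss, or poor fit; inactive means flat, opposite-direction or too weak compounds.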

Assay: inhibitors of control Renilla luciferase reporter, dose response, counter-screen for Shn3 3'UTR targeting project, Clone20-Shn3RL cells, dual-Glo, dry powder (AID 720716)
Details: 24 h; series mostly up to 35 µM; activity change, negative = inhibition: at the top concentration

Structure (SMILES)	activity change, negative = inhibition
Cc1cc(N2CCCC2=O)cc(C)c1S(=O)(=O)NCCOc1ccc(C(C)(C)C)cc1	0% (inactive)
Cc1ccc2cc(CN(CC3CCCO3)C(=O)NC3CCCCC3)c(=O)[nH]c2c1C (configuration not stated)	0% (inactive)
Cc1cc2c(cc(C(=O)N3CCC(C(=O)NC4CCCC4)CC3)n2Cc2c(F)cccc2Cl)o1	10% (inactive)
CCOC(=O)C1CCN(C(=O)c2ccc(OCC(=O)Nc3cccc(C(F)(F)F)c3)c(OC)c2)CC1	-12.5% (inactive)
CC(C)[C@H](NC(=O)OC(C)(C)C)c1nnc(S(=O)(=O)Cc2c(F)cccc2Cl)o1	-25% (inactive)
CC(C)(C)NC(=O)CSc1nc2ccc(NC(=O)CSc3nnnn3Cc3ccccc3)cc2s1	0% (inactive)
COc1ccc(NC(=O)c2nc(S(=O)(=O)Cc3cccc(C)c3)ncc2Cl)c(OC)c1	0% (inactive)
CN(CC(=O)Nc1cccc(S(=O)(=O)N2CCOCC2)c1)CC(=O)Nc1ccc(Cl)c(C(F)(F)F)c1	0% (inactive)
Fc1ccc(-n2nnnc2-c2cnc(-c3cccs3)nc2C(F)(F)F)cc1	-12.5% (inactive)
COc1cc2ncnc(N[C@H](C)c3ccccc3)c2cc1OC	-22.5% (inactive)
CCOC(=O)C1(Cc2ccc(Cl)cc2)CCN(C(C)Cc2ccc(O)c(OC)c2)CC1 (configuration not stated)	-20% (inactive)
CCOC(=O)c1ccc(NC(=O)Cn2ncc(Cl)c(Cl)c2=O)cc1	0% (inactive)
O=C(c1nnsc1S(=O)c1ccc(Cl)cc1)N1CCOCC1 (configuration not stated)	-12.5% (inactive)
COc1ccc(NS(=O)(=O)c2ccc(C(=O)N3CCCCCC3)cc2)cc1	-26.7% (inactive)
COc1cc(CN2CCc3ccccc3C2)ccc1O	-29.2% (inactive)
COc1ccc2c(c1)c(CC(=O)Nc1cc(C)ccc1C)c(C)n2C(=O)c1ccc(Cl)cc1	16.7% (inactive)
COc1ccc(Nc2nc(N3CCCCC3)c3ccccc3n2)cc1	0% (inactive)
O=c1c2ccccc2nc2n1C(CSCc1ccc(Cl)cc1Cl)CS2 (configuration not stated)	-12.5% (inactive)
CCCc1nnc(NC(=O)c2nc(S(=O)(=O)Cc3ccc(C)cc3)ncc2Cl)s1	-25% (inactive)
CC(=O)N1CCN(C(=O)CCc2cc(C(C)(C)C)c(O)c(C(C)(C)C)c2)CC1	0% (inactive)
CC(=O)Nc1cccc(NC(=O)CSc2ncc(-c3ccc(Cl)cc3)n2Cc2ccco2)c1	0% (inactive)
CCCOc1ccccc1C1CC(=O)Nc2cc3c(cc21)OCO3 (configuration not stated)	-33.3% (inactive)
Nc1nonc1C(=O)NCCNCc1cc(Br)ccc1OCc1ccc(F)cc1	-22.5% (inactive)
CN(C(=O)COc1ccccc1C(=O)NCCOc1ccccc1)c1ccccc1	-12.5% (inactive)
O=C1CSc2ccc(C(=O)Nc3cccc(S(=O)(=O)Nc4ccc(Br)cc4)c3)cc2N1	0% (inactive)
CN(C)c1nc(-c2ccccn2)nnc1-c1ccccc1	20% (inactive)
COc1ccccc1N1CCN(c2ncc(C(=O)N3CCN(c4cccc(Cl)c4)CC3)c3ccccc23)CC1	20% (inactive)
